The text below walks through data of PubChem BioAssay (Tox21).

Records with an inconclusive call do not appear. A number with no mark means an inactive call. The call rests on the fitted dose curve; in most records, active means well fitted activation curve with a large enough effect in the signal ratio in the repeat runs (not every such curve was filed as active); inconclusive means weak or mixed curves, or effect the other way; inactive means flat fitted curve, though single readings scatter; the % refers to the signal ratio.
On the % scale 0 is the no-effect control and ±100 the full control effect.

A short description of the experiment: qHTS assay to identify small molecule agonists of the endoplasmic reticulum stress response signaling pathway (AID 1159516). Conditions: ESRE-bla HeLa, ER stress beta-lactamase reporter, 5 h; series mostly up to 61 µM; activation: at the top concentration. From the text: National Center for Advancing Translational Sciences [NCATS]
NIH Chemical Genomics Center [NCGC]
U.S. Environmental Protection Agency [EPA]
National Institutes of Environmental Health Sciences [NIEHS]
National Toxicology Program [NTP]
U.S. Food and Drug Administration [FDA]
Endoplasmic Reticulum (ER) plays an important role in cellular signaling, protein folding/maturation, stress response, lipid biosynthesis, calcium storage and release etc. Under stress conditions, proteins in ER misfold or unfold, and leading to the expression of ER stress responsive genes. ER stress has been associated with a variety of pathophysiological conditions such as cancer, inflammation, neurodegenerative diseases, diabetes, ischemic heart disease etc. To identify the compounds that induce ER stress response, an ER stress reporter cell line, CellSensor ESRE-bla HeLa (Life Technologies, Carlsbad, CA) containing a beta-lactamase reporter gene under control of the Endoplasmic reticulum Stress Response Element (ESRE) was used to screen Tox21 10K compound library.
Tox21 Assay Protocol Summary:
ESRE-bla HeLa cells were dispensed at 1,500 cells/6 uL of assay medium per well into black wall/clear-bottom 1536-well plates using a Multidrop Combi (ThermoFisher Scientific, Waltham, MA) dispenser. After the assay plates were incubated at 37 C and 5% CO2 for an overnight, 23 nL of compounds dissolved in DMSO, positive controls or DMSO only was transferred to the assay plate by a Pintool station (Kalypsys, San Diego, CA). The assay plates were incubated at 37 C and 5% CO2 for 5 hr. One uL of LiveBLAzer B/G FRET substrate (Life Technologies) was added using a Flying Reagent Dispenser (Aurora Discovery, San Diego, CA) and the plates were incubated at room temperature for 2 hr. Fluorescence intensity (405 nm excitation, 460 nm and 530 nm emissions) was measured using an Envision plate reader (PerkinElmer, Shelton, CT).
Take `CCO[C@H]1O[C@@H]2OC3(C)CC[C@H]4[C@H](C)CC[C@@H]([C@H]1C)[C@@]24OO3`: the “activation” value was -2.18%.

With `O=C(O)CC(Cl)C(=O)O` (stereo not given), the “activation” value is -0.182% [at 78.8 µM]. For `COP(=O)(OC)O/C(=C/Cl)c1cc(Cl)c(Cl)cc1Cl` the value was 0.298% [at 78.8 µM]; for `COC1=CC(=O)O[C@@H](CCc2ccccc2)C1`, 1.58% [at 78.8 µM]; for `CCOP(=S)(OCC)SCn1nnc2ccccc2c1=O`, 1.15%. On to `Cn1cc[n+](C)c1` (tested in a mixture with another compound), for which the “activation” value was -2.37% [at 78.8 µM].

As to `Clc1ccc(C(OCCN2CCCCC2)c2ccccc2)cc1` (stereo not given), the “activation” value is 1.03%. For `O=C(O)COc1ccc(Cl)cc1` the value was -4.01%. For `Sc1ccccc1Cl` the value was 0.105%.

`Cc1c(F)c(F)c(COC(=O)C2C(/C=C(\Cl)C(F)(F)F)C2(C)C)c(F)c1F` (stereo not given): the “activation” value is 2.16%.

For the compound `CCCCc1c(C)nc(NCC)nc1OS(=O)(=O)N(C)C`, the “activation” value is -2.75%. For `ClCc1cccc(Cl)c1`, the “activation” value is 5.61%. For `Brc1ccc(Oc2ccccc2)cc1` the value was -0.146%; for `C[N+](C)(C)CCCl`, 1.42% [at 78.8 µM]; for `CC(Cl)Cl`, -1.47%.

Regarding `CCCC(=O)Cl`, the “activation” value is 2.08%. Take `O=C(Nc1ccccc1)Nc1cnns1`: the “activation” value is -4.09%. For the compound `Cc1ccc(-c2c(Cl)nc(C#N)n2S(=O)(=O)N(C)C)cc1`, the “activation” value was -1.72%. For `COP(=S)(OC)Oc1ccc([N+](=O)[O-])cc1Cl` the value was 5.45%; for `Cl/C=C\Cl`, 1.27%; for `Cn1sc(Cl)cc1=O`, -2.12%. Regarding `COc1cc(Cl)c(OC)cc1Cl`, the “activation” value is -0.128%. As for `CC1(C)CCC(Cc2ccc(Cl)cc2)C1(O)Cn1cncn1` (stereo not given), the figure is -2.42%. As for `NCCCNCCCN`, the figure is 2.96% [at 78.8 µM]; as for `CC(c1ccc(O)cc1)(c1ccc(O)cc1)c1ccc(O)cc1`, -0.627%; as for `CN(C)c1ccc(N(C)C)cc1`, 6.08%. As for `C[C@H]1CNCCc2ccc(Cl)cc21`, the figure is 0.0669%; as for `O=C(NC(=O)c1c(F)cccc1F)Nc1cc(Cl)c(Oc2ncc(C(F)(F)F)cc2Cl)c(Cl)c1`, 6.47%; as for `CC(=O)NC1CCSC1=O` (stereo not given), -0.0263%.

As to `CCCN(CCCl)c1c([N+](=O)[O-])cc(C(F)(F)F)cc1[N+](=O)[O-]`, the “activation” value is -0.2%. As for `CCOP(=O)(OCC)O/C(=C/Cl)c1ccc(Cl)cc1Cl`, the figure is -0.743%; as for `Cc1ccccc1C(=O)Nc1cccc(OC(C)C)c1`, -0.15%; as for `C=CC(=O)OCCCCO`, -2.28%. For `CCOS(C)(=O)=O` the value was 0.182% [at 78.8 µM].

Regarding `C#CCOC(C(=O)OCCN(C)C)(c1ccccc1)c1ccccc1`, the “activation” value was -1.39%. Take `COC(=O)C(C)N(C(=O)Cc1ccccc1)c1c(C)cccc1C` (stereo not given): the “activation” value is -7.52%. In the case of `C=CC(C)=O`, the “activation” value was 0.702%. On to `Cc1ccc2ccccc2c1`, for which the “activation” value is -1.9%. `Brc1ccccc1`: the “activation” value is 1.85%. In the case of `O=C1C(Cl)C(CCl)CN1c1cccc(C(F)(F)F)c1` (stereo not given), the “activation” value was -2.01%.
